hgDAF-12 ag: H. glycines DAF-12 receptor agonists, primary screen, cell-based, luminescence, HEK293, GAL4 fusion, UAS-luciferase; HEK293 GAL4-hgDAF12 UAS-luciferase reporter, agonist luminescence; normalized to butyrate control; Nuclear hormone receptor DAF-12 (Heterodera glycines), GAL4 fusion; 370,000 compounds, 1.8% hits; activation, % at 6.8 µM;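 active = activation above a cutoff set at the mean of all screened compounds plus 3 SD, cut at about 10% in these data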
DAX1 inh-1: DAX1 (NR0B1) inhibitors on StAR promoter, primary screen, cell-based, luminescence, SF-1 (NR5A1), full-length DAX-1; inhibition, % at 6.8 µM; 370,000 compounds, 1.1% hits; HEK293T StAR-luciferase reporter, SF-1/DAX-1 repression relief;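 active = inhibition above the mean over all tested compounds plus 3 SD, cut at about 3.6% in these data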;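 also: higher inhibition means more luminescence from relief of DAX-1 repression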
ssDAF12 agonist: S. stercoralis DAF-12 nuclear receptor activators, primary screen, cell-based, luminescence, HEK293, GRIP1 co-expression, lit1-tk-luc | Nuclear hormone receptor DAF-12 (Strongyloides stercoralis) | HEK293 ssDAF-12/GRIP1 lit1-tk-luc reporter; % of 3 µM dafachronic acid response | activation, % at 6.8 µM | 370,000 compounds, 1% hits;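 active = activation above the mean over all tested compounds plus 3 SD, cut at about 0.9% in these data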
DAX1 inh-2: DAX1 (NR0B1) inhibitors, primary screen, cell-based, HEK293, Gal4-DAX1, luciferase luminescence | AID 504766, 2011 | inhibition, % at 6.75 µM | HEK293 Gal4-DAX1 luciferase reporter | 340,000 compounds, 0.99% hits;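 active = inhibition above the mean over all tested compounds plus 3 SD, cut at about 4.2% in these data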;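 also: inhibition shows as a rise in luminescence from relieved DAX1 repression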
Target sequence (P51843 207-470 limits assumed): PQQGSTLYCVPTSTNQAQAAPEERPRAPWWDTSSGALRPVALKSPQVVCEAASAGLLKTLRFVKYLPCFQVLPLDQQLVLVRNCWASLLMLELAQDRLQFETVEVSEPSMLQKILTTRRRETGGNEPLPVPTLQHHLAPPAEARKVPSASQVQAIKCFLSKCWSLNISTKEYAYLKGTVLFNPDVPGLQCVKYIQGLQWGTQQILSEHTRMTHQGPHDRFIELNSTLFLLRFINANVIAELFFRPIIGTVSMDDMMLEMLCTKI
hcDAF-12 act: H. contortus DAF-12 nuclear receptor activators, primary screen, cell-based, luminescence, HEK293, lit1-tk-luc reporter. HEK293 hcDAF-12 lit1-tk-luc reporter; 0% DMSO, 100% Δ7-dafachronic acid. activation, % at 6.8 µM. 370,000 compounds, 1.4% hits;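 active = activation above the mean of all tested compounds plus 3 SD, cut at about 5.5% in these data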
Large screens that a line does not name were inactive; ! = not confirmed by another sample. Sampled rows, rich in hits. Any-hit rate of the full collection: about 4.1%.

Cc1ccc(Cc2c(-c3ccccc3)nc3c4ccccc4ccn23)cc1	none (no result: DAX1 inh-2)
CCOC(=O)N1Cc2cc3ccccc3nc2C1	ssDAF12 agonist 0.9
CN(CCc1ccccn1)C(=O)c1cc2ccccn2n1	none (no result: DAX1 inh-2)
COc1ccc(-c2coc3c(C(=O)Nc4cccc(NS(C)(=O)=O)c4)cccc23)c(C)c1	none (no result: DAX1 inh-2)
Cc1ccc(-n2c(CNc3cccc(Cl)c3)n[nH]c2=S)cc1	none
Cc1cccc(Nc2nnc(SCC(=O)Nc3ccccc3[N+](=O)[O-])s2)c1	DAX1 inh-2 4.4
Nc1nc(=O)n(C2OC(CO)C(O)C2O)cc1F (configuration not stated)	none (no result: DAX1 inh-2)
Fc1cccc(/C=N/Nc2ncnc3nc[nH]c23)c1	none
CCC(C)N(C(=O)CN1C(=O)C2CCCCN2C(=O)c2ccccc21)C(C)CC (configuration not stated)	none (no result: DAX1 inh-2)
C[C@H](CO)N1C[C@H](C)[C@H](CN(C)S(=O)(=O)c2cccc(F)c2)Oc2ncc(-c3cccc(C(=O)N(C)C)c3)cc2C1=O	none
COc1ccc(N2C(=O)C3CCCN3C2c2cccc(C)c2)cc1 (configuration not stated)	none
O=C(Nc1cccc2ccccc12)OC[C@@H]1CSCCS(=O)(=O)N1	none (no result: DAX1 inh-2)
Cc1ccccc1CN1CCCCC(NC(=O)Nc2ccccc2-c2ccccc2)C1=O (configuration not stated)	none (no result: DAX1 inh-2)
Cc1ccc(OCC(=O)N2CCN(c3ccc([N+](=O)[O-])c(N4CCOCC4)c3)CC2)cc1	none
C[C@@H]1CNC(=O)c2c(C(=O)NCC(=O)OC(C)(C)C)ncn21	none
CCCn1nnc(NC(=O)c2ccccc2Br)n1	none
CCc1ccc(NC(=O)c2ccccc2Br)cc1	hgDAF-12 ag 12, DAX1 inh-2 5.9
CCCCN1CCN(C(=O)Cn2c(=O)c3ccccc3n(CC)c2=O)CC1	none (no result: DAX1 inh-2)
Cc1ccccc1Cn1cc(CN2[C@@H](C)COc3cc(Br)ccc3S2(=O)=O)nn1	none (no result: DAX1 inh-2)
O=P(OC1CCCCC1)(OC1CCCCC1)C(O)c1cccnc1 (configuration not stated)	hcDAF-12 act 5.9
O=C(Cn1c(=O)c2cccn2c2cccnc21)NCCCN1CCN(c2ccccc2)CC1	none (no result: DAX1 inh-1, DAX1 inh-2)
COC(=O)CSc1nc2cc(C)cc(C)c2cc1C#N	none
Cc1cc(N2Cc3ccccc3C2)ccc1C=O	hgDAF-12 ag 13
CCC(NC(=O)c1ccc2c(c1)c(C)c(C)n2Cc1ccc(Cl)cc1)c1ccccc1 (configuration not stated)	none (no result: DAX1 inh-2)
CCOC(=O)c1ccc(NC(=O)CCn2nnc3ccccc32)cc1	none
CC(O)(c1cccc(F)c1)c1nc(-c2cccc3cccnc23)cs1 (configuration not stated)	none (no result: DAX1 inh-2)
CC(=O)Nc1ccc(NCc2cccs2)cc1	DAX1 inh-2 4.3
CN=c1scc(C)n1/N=C/c1ccc2c(c1)OCO2	hgDAF-12 ag 11.0, DAX1 inh-1 5.6, hcDAF-12 act 9.6
Cc1ccccc1-c1nnc(Cc2ccccc2)o1	hgDAF-12 ag 12
Cn1c(=O)c(C(=O)NNC(=O)c2ccc(Br)cc2)c(O)c2ccccc21	DAX1 inh-2 4.5
CCOC(=O)C(CCCCCCC(NC(C)=O)(C(=O)OCC)C(=O)OCC)(NC(C)=O)C(=O)OCC	DAX1 inh-2 4.7
COc1cccc(CNC(=O)[C@H]2CCCN2C(=O)[C@H]2CCCN2C(=O)c2cccc(F)c2)c1	none (no result: DAX1 inh-2)
Cn1cccc1Cc1nnc(SCC(=O)N2CCOCC2)n1-c1ccc(F)cc1	DAX1 inh-2 4.2
c1ccc(-c2ncc3ccccn23)cc1	none
COc1ccc2cc(C(=O)NCCCN3CCCC3=O)[nH]c2c1	hcDAF-12 act 6.2
CCOC(=O)C1=C[C@@H](c2ccccc2)N(S(=O)(=O)c2ccc(C)cc2)[C@H]1c1ccc(OC)cc1	none (no result: DAX1 inh-2)
Cc1ccnc(NC(=O)Nc2ccc3c(c2)N(C)C(=O)CS3)c1	hgDAF-12 ag 10
CCOc1ccc(C(=O)NC2C(=O)N3C(C(=O)O)=C(COC(C)=O)CSC23)cc1OCC (configuration not stated)	DAX1 inh-1 4.4
COc1ccc(CCN2CC(C(=O)NCc3cccc(F)c3)CCC2=O)cc1 (configuration not stated)	none
Cc1nn(CCC(=O)NNC(=O)Nc2ccc(F)cc2)c(C)c1[N+](=O)[O-]	none (no result: DAX1 inh-2)
COc1ccc(N=Nc2c(N)nn(C)c2N)cc1	ssDAF12 agonist 1.2
CCNC(=S)Nc1ccc(NC(=O)c2ccccc2O)cc1	ssDAF12 agonist 1.6
S=C(Nc1ccccc1)Nc1ccccc1-n1cccc1	hcDAF-12 act 5.7 (no result: DAX1 inh-2)
Cc1ccc(OCCOc2ccc(Cl)cc2Cl)c(Br)n1	hgDAF-12 ag 12 (no result: DAX1 inh-1, DAX1 inh-2)
Cc1ccc(SCc2nc(N)nc(Nc3ccccc3C)n2)cc1C	none
CN(C)S(=O)(=O)c1ccc(S(=O)(=O)N2CCN(CCC#N)CC2)cc1	DAX1 inh-2 6.2
Cc1ccc(NC(=S)N2CCC(O)CC2)c(C)c1	none
CCOc1ccccc1NC(=O)C(NCC1(N2CCCCC2)CCCCC1)c1ccccc1 (configuration not stated)	DAX1 inh-2 4.4
COC(=O)[C@]12CCCCC=C1N(Cc1ccc(OC)cc1)C(=O)[C@@H]2CC(=O)N1CCCCC1	none (no result: DAX1 inh-2)
Cc1ccc2nc(NC(=O)c3ccc(N4C(=O)CCC4=O)cc3)sc2c1	hcDAF-12 act 5.9
Cc1ccc2c(c1)C1CS(=O)(=O)N(CCc3ccccc3)C(=O)N1C2 (configuration not stated)	none (no result: DAX1 inh-2)
COc1ccc(NC(=O)CCCc2ccccc2)cc1OC	DAX1 inh-2 4.2
OCCCn1c(C2CCCN2c2nc(-c3ccc(Cl)cc3)cs2)nc2cc(Cl)c(N3CCCCC3)cc21 (configuration not stated)	DAX1 inh-2 5.3
COc1ccc(CNc2nc3ccccc3s2)cc1OC	none
CSc1nsc2nc(=O)c(/C=C3\C(C)=Nc4ccccc43)c(N)n12	ssDAF12 agonist 0.9
O=c1cc(-c2ccccc2)oc2ccccc12	DAX1 inh-2 6.0
Cc1ccccc1NC(=O)COc1ccc(Br)cc1CNCCCO	DAX1 inh-2 5.2
S=C(NCCCc1cnc[nH]1)NCCCN(Cc1ccc(Cl)cc1)c1ccc(Br)cn1	none (no result: DAX1 inh-2)
CCCN(CCC)CCNC(=O)c1cc2c(=O)n(CC)c3ccccc3c2s1	DAX1 inh-2 4.6
Cc1cccc(NC(=O)COC(=O)c2nn(-c3ccccc3C(F)(F)F)cc2O)c1C	none
COc1ccc(C(=O)C=Cc2cccs2)c(O)c1	hgDAF-12 ag 11
OC(c1ccc(F)cc1)c1ncc(-c2ccccc2F)[nH]1 (configuration not stated)	hgDAF-12 ag 11 (no result: DAX1 inh-2)
